# Measured values published in PubChem BioAssay (NCI).
# About 83,000 compounds went through this panel and 20% of them were active in at least one assay; those are over-represented in the sample as a whole.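 Compound tested at a single concentration for 48 hours in 96-well plates; a percent growth value below 10 was scored as active.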 A number with no mark means an inactive call. Active and inactive are the calls of the source.
# Assays:
# Experiment in all cases: NCI-60 one-dose screen, 48 h (100 = growth as untreated, 0 = no growth, -100 = all killed)
# NCI-H460 lung = conditions: 10 µM unless noted
# 786-0 renal = conditions: 10 µM unless noted
# DU-145 prostate = conditions: 10 µM unless noted
# SF-268 CNS = conditions: 10 µM unless noted
# SF-539 CNS = conditions: 10 µM unless noted
# M14 melanoma = conditions: 10 µM unless noted
# HCT-15 colon = conditions: 10 µM
# SNB-75 CNS = conditions: 10 µM unless noted
# PC-3 prostate = conditions: 10 µM unless noted
# UACC-62 melanoma = conditions: 10 µM unless noted
# TK-10 renal = conditions: 10 µM unless noted
# ACHN renal = conditions: 10 µM unless noted
# CAKI-1 renal = conditions: 10 µM unless noted
# HL-60(TB) leukemia = conditions: 10 µM unless noted
# MOLT-4 leukemia = conditions: 10 µM
# OVCAR-3 ovarian = conditions: 10 µM unless noted
# NCI/ADR-RES ovarian = conditions: 10 µM unless noted
# SW-620 colon = conditions: 10 µM unless noted
# MCF7 breast = conditions: 10 µM unless noted
# KM12 colon = conditions: 10 µM unless noted
SMILES,growth (NCI-H460 lung),growth (786-0 renal),growth (DU-145 prostate),growth (SF-268 CNS),growth (SF-539 CNS),growth (M14 melanoma),growth (HCT-15 colon),growth (SNB-75 CNS),growth (PC-3 prostate),growth (UACC-62 melanoma),growth (TK-10 renal),growth (ACHN renal),growth (CAKI-1 renal),growth (HL-60(TB) leukemia),growth (MOLT-4 leukemia),growth (OVCAR-3 ovarian),growth (NCI/ADR-RES ovarian),growth (SW-620 colon),growth (MCF7 breast),growth (KM12 colon)
COC[CH2][Hg][C]#[C][Hg][CH2]COC,94.4%,41.7%,87.6%,93.7%,90.7%,73.2%,97.1%,83%,94.7%,106%,119%,98.7%,94.8%,89.3%,79.8%,113%,102%,108%,55.3%,85.5%
Oc1c(Br)cc(Br)cc1Br.[Cu+2],103%,115%,108%,105%,107%,103%,108%,98.7%,103%,109%,117%,105%,104%,87.9%,92.1%,109%,105%,99.2%,101%,98.1%
CCN1CC2(CN(CC)C1=S)C(=O)NC(=O)NC2=O,100%,90.3%,97.6%,95.1%,107%,88.9%,99.9%,95.8%,85.7%,101%,98.5%,99%,85.4%,83.3%,107%,107%,97.4%,97.4%,92.5%,94.1%
NC(Cc1ccc2c(c1)OCO2)c1ccc2c(c1)OCO2 (configuration not stated),104%,98.5%,116%,103%,114%,102%,115%,75.4%,93.4%,92.6%,105%,108%,95.2%,108%,107%,120%,107%,101%,89.2%,109%
CC(=O)O[C@H]1C[C@H](O[C@H]2[C@@H](O)C[C@H](O[C@H]3[C@@H](O)C[C@H](O[C@H]4CC[C@@]5(C)C(CCC6C5C[C@@H](O)[C@]5(C)[C@@H](C7=CC(=O)OC7)CC[C@]65O)C4)O[C@@H]3C)O[C@@H]2C)O[C@H](C)[C@H]1O[C@@H]1O[C@H](CO)[C@@H](O)[C@H](O)[C@H]1O (some centres not stated),-88.3% (active),-91.2% (active),-100% (active),-100% (active),-88% (active),-77% (active),-79.1% (active),-66.1% (active),-6.71% (active),-94.3% (active),-91% (active),-59.1% (active),-94.4% (active),-46.4% (active),-32.1% (active),-100% (active),-69.5% (active),-90.5% (active),-53% (active),-100% (active)
O=C(N/N=C/c1ccc([N+](=O)[O-])o1)c1cc([N+](=O)[O-])cc([N+](=O)[O-])c1O,105%,106%,111%,101%,112%,102%,93.3%,83%,85.9%,88.9%,121%,90.6%,88.5%,93.5%,62.8%,113%,89.1%,102%,84.6%,99.7%
Nc1c(Br)cc([N+](=O)[O-])cc1[N+](=O)[O-],103%,105%,101%,97.7%,110%,113%,114%,99.2%,102%,101%,114%,125%,92.8%,67.8%,97.2%,108%,105%,103%,103%,105%
C/C1=C/C(=O)O[C@@H]2C[C@@H](CC[C@H](C)/C=C\C=C\CC1)O[C@@](OCCc1ccccc1)([C@@H]1CSC(=O)N1)C2,21.6%,9.36% (active),-2.11% (active),-42.9% (active),9.84% (active),38.5%,46.3%,-62.8% (active),18.3%,24.3%,-68.1% (active),7.46% (active),-74.3% (active),90.6%,61.4%,-48.7% (active),48.4%,59.3%,–,58.2%
CC(C)(C)[Si](C)(C)OC1[C@@H](O[Si](C)(C)C(C)(C)C)[C@@H](CNC(=O)NC(=O)CF)O[C@H]1n1cnc2c(NC(=O)Nc3ccccc3)ncnc21 (some centres not stated),4.01% (active),61.4%,47.6%,26.6%,92.6%,73.2%,80.7%,73.8%,14.5%,76.6%,–,71.8%,85.6%,17.3%,-13.4% (active),19.8%,71%,33.8%,19%,28.5%
CC(=O)O[C@@H]1C2=C(C)C3(CC3)[C@@](C)(O)C(=O)C2=C[C@@]1(C)CO,2.34% (active),0.386% (active),5.53% (active),6.35% (active),-33.1% (active),-48.6% (active),0.741% (active),-85.7% (active),6.46% (active),-69.8% (active),4.18% (active),-6.63% (active),3.26% (active),-4.61% (active),5.2% (active),-9.99% (active),-5.59% (active),4.27% (active),1.42% (active),0.46% (active)
COc1cc(CNCCc2ccc(Cl)cc2)cc(OC)c1O,83.3%,78.3%,91%,73%,68.7%,64.8%,54.8%,44.6%,52.9%,61.2%,79.6%,75.6%,58.4%,54.4%,37.3%,61%,44.8%,64.1%,63.7%,65.7%
Clc1ccc(SSC(Cl)(Cl)Cl)cc1,101%,106%,114%,104%,103%,107%,112%,106%,88.9%,116%,–,102%,119%,113%,99.7%,108%,117%,97.6%,108%,108%
CCC[CH2][Sn]1([CH2]CCC)[O]C(=O)c2cccc([N+](=O)[O-])c2C(=O)[O]1,-5.56% (active),-97.3% (active),-96.7% (active),-90.1% (active),-99.5% (active),-89.2% (active),-85.5% (active),-82.3% (active),-67.5% (active),-88.3% (active),-95.7% (active),-100% (active),-93.4% (active),-48.2% (active),-24.4% (active),-99.3% (active),-54.4% (active),-54.6% (active),-99% (active),-83.9% (active)
CCOc1c(Cl)cc(CNC(C)C(O)c2ccccc2)cc1OC (configuration not stated),75.1%,89.1%,57%,66.8%,82.8%,57.4%,47.1%,-15.5% (active),57.2%,63.2%,90.5%,76.8%,87.9%,20.5%,41.9%,67.4%,50.9%,43.4%,42.9%,55.3%
COc1cc(C2CC(=O)Nc3nc(N)[se]c32)c(OC)c2c1OCO2 (configuration not stated),23.9%,105%,103%,107%,91%,85.1%,101%,101%,51.6%,99.3%,109%,99.1%,89.8%,84.4%,117%,114%,109%,110%,94.1%,70.3%
COc1c(O)c2c3c(c1OC)-c1ccccc1CC3N(C)CC2 (configuration not stated),110%,100%,116%,101%,107%,93.3%,105%,82.4%,100%,94.9%,102%,105%,94.3%,112%,83.6%,109%,99.7%,117%,100%,100%
